Laboratory results published in PubChem BioAssay (NCI).
About 79,000 compounds went through this panel and 15% of them were active in at least one assay; those are over-represented in the sample as a whole. Active and inactive are the calls of the source. Rule as the data show it: active = growth inhibition above about 70%; inactive = the rest.

What was measured:
[1] = NCI Yeast Anticancer Drug Screen. Data for the wt1 strain (AID 149);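 also: 0% = growth of vehicle-treated wt1 cultures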; conditions: S. cerevisiae wt1 strain (SPY 50644) growth inhibition, hits give high values
In short: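 Growth inhibition read against vehicle controls after compound exposure of the wt1 yeast strain.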

[2] = NCI Yeast Anticancer Drug Screen. Data for the rad50EPP+ strain (AID 151);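 also: 0% = growth of vehicle-treated control cultures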; conditions: S. cerevisiae rad50 mutant strain, hits give high values
In short: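 Growth inhibition read against vehicle controls in rad50EPP+ yeast, a strain altered in DNA damage repair, after compound exposure.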

[3] = NCI Yeast Anticancer Drug Screen. Data for the mgt1 strain (AID 153); conditions: S. cerevisiae mgt1 mutant growth inhibition, hits give high values
In short: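 mgt1 yeast grown with test compound; read-out is growth inhibition versus vehicle-treated cultures.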

[4] = NCI Yeast Anticancer Drug Screen. Data for the rad50 strain (AID 155);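 also: 0% = growth of vehicle-only cultures of the same strain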; conditions: S. cerevisiae rad50 strain growth inhibition, hits give high values
In short: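 Readout: growth inhibition relative to vehicle-treated cultures. Compound exposure was carried out in a genetically defined yeast strain deficient in DNA damage repair.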

[5] = NCI Yeast Anticancer Drug Screen. Data for the mec2-1 strain (AID 157); conditions: S. cerevisiae mec2-1 strain, hits give high values
In short: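 Yeast mec2-1 mutant treated with compound. Readout: growth inhibition vs vehicle controls.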

[6] = NCI Yeast Anticancer Drug Screen. Data for the sgs1 mgt1 strain (AID 161);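 also: 0% = growth of cultures given vehicle only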; conditions: S. cerevisiae sgs1 mgt1 strain, hits give high values
In short: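 Inhibition of yeast growth, normalised to vehicle-treated controls, is reported for a strain bearing genetic alterations in DNA damage repair.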

[7] = NCI Yeast Anticancer Drug Screen. Data for the CLN2oe strain (AID 163);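 also: 0% = growth of vehicle-only control cultures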; conditions: S. cerevisiae CLN2oe strain, hits give high values
In short: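 Read-out: yeast growth inhibition, expressed relative to vehicle-only controls. The strain bears an engineered cell-cycle alteration.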

[8] = NCI Yeast Anticancer Drug Screen. Data for the cln2 rad14 strain (AID 165);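 also: 0% = growth equal to vehicle treated cultures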; conditions: S. cerevisiae cln2 rad14 strain, hits give high values
In short: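 cln2 rad14 yeast strain; compound exposure; growth inhibition read vs vehicle controls.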

[9] = NCI Yeast Anticancer Drug Screen. Data for the bub3 strain (AID 167); conditions: S. cerevisiae bub3 mutant strain, hits give high values
In short: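 Readout: yeast growth inhibition, expressed relative to vehicle-only wells. The test organism is a mutant strain from a panel with lesions in DNA repair or checkpoint genes.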

[10] = NCI Yeast Anticancer Drug Screen. Data for the wt2 strain (AID 169);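 also: 0% = growth of vehicle-treated yeast cultures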; conditions: S. cerevisiae wt2 strain growth inhibition, hits give high values
In short: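 Read-out: growth inhibition versus vehicle-treated control cultures after compound exposure of the yeast strain.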

[11] = NCI Yeast Anticancer Drug Screen. Data for the mlh1 strain (AID 171);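 also: 0% = growth of vehicle-treated control cultures of the same strain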; conditions: S. cerevisiae mlh1 strain growth inhibition, hits give high values
In short: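 Read-out: growth inhibition versus vehicle controls. Strain: engineered yeast with a defined DNA repair or cell cycle defect, compound-treated.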

[12] = NCI Yeast Anticancer Drug Screen. Data for the sgs1 strain (AID 173);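 also: 0% = growth of vehicle-only control cultures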; conditions: S. cerevisiae sgs1 mutant, hits give high values
In short: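 Read-out: yeast growth inhibition relative to vehicle controls, following compound exposure of a strain with a defined DNA repair/cell cycle alteration.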

[13] = NCI Yeast Anticancer Drug Screen. Data for the mlh1 rad18 strain (AID 175); conditions: S. cerevisiae mlh1 rad18 strain growth inhibition, hits give high values
In short: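 Yeast w/ defined DNA-repair lesions; compound exposure; growth vs vehicle controls → % inhibition.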

[14] = at 5.0 µM (retest, dose inferred, filed as 0.5)
[15] = at 50.0 µM (retest, dose inferred, filed as 5.0)

Measured: growth inhibition

O=c1c(Br)cc2c(-c3ccccc3)c3cc(Br)c(O)c(Br)c3oc-2c1Br
active: [4]; at 11.0 µM 89% | [4]; at 33.0 µM 87% | [4]; at 50.0 µM 80.8% | [4]; at 100.0 µM 80% | [5]; at 50.0 µM 78.4% | [9]; at 11.0 µM 76% | [9]; at 33.0 µM 92% | [9]; at 100.0 µM 79% | [13]; at 50.0 µM 83.4%
inactive: [1]; at 1.2 µM -1% | [1]; at 3.7 µM 11% | [1]; at 11.0 µM 9% | [1]; at 33.0 µM 0% | [1]; at 100.0 µM -4% | [2]; at 1.2 µM 1% | [2]; at 3.7 µM 23% | [2]; at 11.0 µM 38% | [2]; at 33.0 µM 57% | [2]; at 100.0 µM 39% | [3]; at 1.2 µM 0% | [3]; at 3.7 µM -2% | [3]; at 11.0 µM 9% | [3]; at 33.0 µM 28% | [3]; at 100.0 µM 23% | [4]; at 1.2 µM -54% | [4]; at 3.7 µM 24% | [4]; [14] 22% | [4]; [15] 13% | [5]; at 1.2 µM 1% | [5]; at 3.7 µM 4% | [5]; [14] 54% | [5]; at 11.0 µM -1% | [5]; at 33.0 µM -3% | [5]; [15] 28% | [5]; at 100.0 µM -1% | [6]; [14] 16% | [6]; [15] 7% | [6]; at 50.0 µM 61.3% | [7]; at 1.2 µM 3% | [7]; at 3.7 µM 5% | [7]; at 11.0 µM 9% | [7]; at 33.0 µM 23% | [7]; at 100.0 µM 15% | [8]; [14] 28% | [8]; [15] 12% | [8]; at 50.0 µM 55% | [9]; at 1.2 µM -4% | [9]; at 3.7 µM 4% | [9]; [14] 6% | [9]; [15] -6% | [9]; at 50.0 µM 54.2% | [10]; at 1.2 µM 10% | [10]; at 3.7 µM 17% | [10]; at 11.0 µM 21% | [10]; at 33.0 µM 18% | [10]; at 100.0 µM 6% | [11]; at 1.2 µM 0% | [11]; at 3.7 µM -29% | [11]; at 11.0 µM 12% | [11]; at 33.0 µM 18% | [11]; at 100.0 µM 25% | [12]; at 1.2 µM 0% | [12]; at 3.7 µM 8% | [12]; at 11.0 µM 26% | [12]; at 33.0 µM 22% | [12]; at 100.0 µM 13% | [13]; [14] 67% | [13]; [15] 58%
